Assay outcomes (PubChem BioAssay)
Pol kappa inh: qHTS for Inhibitors of Polymerase Kappa | 400,000 tested, 0.53% active | AID 588579, 2011 | purified Pol kappa, fluorescent DNA synthesis assay, 10 min | Potency, µM (series often up to 107 µM), inactives show at the highest dose activity, negative = inhibition, hits mostly inhibitors; also: % is scaled to controls: 0 for no effect and ±100 for the full control effect
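Pol kappa 10 nM + cpd, 15 min RT; start w/ substrate 50 nM final; fluorescence kinetic read, 0 and 10 min. Neg ctrl: buffer, no enzyme.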
L3MBTL1 block: qHTS Assay for the Inhibitors of L3MBTL1. Lethal(3)malignant brain tumor-like protein 1 (Homo sapiens), Q9Y468. AlphaScreen L3MBTL1–H3K9me1 peptide binding. Potency, µM (top dose mostly 57.1 µM), without a hit: at the top dose activity, negative = inhibition, most hits filed as inhibitors. 230,000 tested, 0.66% active; also: % is scaled to controls: 0 for no effect and ±100 for the full control effect; nearly all actives have a fitted effect of over 60% in size
Target sequence (Q9Y468 whole entry, looked up): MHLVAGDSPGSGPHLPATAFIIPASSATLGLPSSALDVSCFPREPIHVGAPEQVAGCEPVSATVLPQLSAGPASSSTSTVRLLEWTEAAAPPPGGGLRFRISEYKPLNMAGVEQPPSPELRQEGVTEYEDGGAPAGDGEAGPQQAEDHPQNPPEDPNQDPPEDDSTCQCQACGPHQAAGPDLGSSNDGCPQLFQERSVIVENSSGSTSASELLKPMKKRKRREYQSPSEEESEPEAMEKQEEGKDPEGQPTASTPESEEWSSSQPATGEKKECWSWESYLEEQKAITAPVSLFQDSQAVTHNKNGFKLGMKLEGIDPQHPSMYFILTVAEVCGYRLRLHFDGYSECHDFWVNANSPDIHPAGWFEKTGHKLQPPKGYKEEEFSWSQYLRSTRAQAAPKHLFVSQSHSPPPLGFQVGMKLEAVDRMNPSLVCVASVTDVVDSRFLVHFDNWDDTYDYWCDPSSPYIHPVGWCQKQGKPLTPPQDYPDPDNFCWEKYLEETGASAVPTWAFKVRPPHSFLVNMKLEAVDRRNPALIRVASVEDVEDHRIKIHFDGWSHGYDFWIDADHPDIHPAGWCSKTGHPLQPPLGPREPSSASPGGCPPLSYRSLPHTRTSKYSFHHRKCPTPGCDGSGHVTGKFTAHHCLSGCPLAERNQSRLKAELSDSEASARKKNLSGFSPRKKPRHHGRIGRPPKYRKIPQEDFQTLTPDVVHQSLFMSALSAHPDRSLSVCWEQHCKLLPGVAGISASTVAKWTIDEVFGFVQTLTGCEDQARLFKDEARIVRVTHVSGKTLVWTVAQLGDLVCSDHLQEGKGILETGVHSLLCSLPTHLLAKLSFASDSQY
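Displacement of a biotinylated histone H3(1-15) peptide monomethylated at Lys9 (75 nM) from L3MBTL1 (50 nM) was measured by AlphaScreen after a 30 min room-temperature compound incubation; cefsulodin titration served as intraplate control.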
Pol eta inh: qHTS for Inhibitors of Polymerase Eta; AID 588591, 2011; Potency, µM (titrated, usually from 114 µM), for inactives: at the top dose activity change, negative = inhibition, hits mostly inhibitors; 390,000 tested, 1.2% active; recombinant Pol eta, fluorescent DNA replication assay; DNA polymerase eta (Homo sapiens), Q9Y253; also: % is scaled to controls: 0 for no effect and ±100 for the full control effect
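Pol eta (10 nM) was preincubated with compounds for 15 min at room temperature, after which fluorescent replication substrate (50 nM final) was added to start the reaction. Fluorescence was read kinetically at 0 and 10 min.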
POLB inh: qHTS Assay for Inhibitors of DNA Polymerase Beta. 340,000 tested, 1.3% active. Pol beta primer extension/strand displacement, fluorescence kinetic. Potency, µM (titrated, usually from 114 µM), without a hit: at the top dose activity change, negative = inhibition, hits mostly inhibitors. AID 485314, 2010; also: % is scaled to controls: 0 for no effect and ±100 for the full control effect
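Pol beta (10 nM) and compounds were preincubated 15 min at room temperature, then 50 nM substrate (final) started primer extension/strand displacement. Reads were taken at 0 and 10 min; concentration-response data were fitted to a four-parameter Hill equation.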
WRN inhibitor: qHTS for Inhibitors of WRN Helicase. WRN helicase unwinding, fluorescent forked duplex, kinetic. 360,000 tested, 0.46% active. Potency, µM (series often up to 114 µM), inactives show at the highest dose activity change, negative = inhibition, hits mostly inhibitors; also: % is scaled to controls: 0 for no effect and ±100 for the full control effect; nearly all actives have a fitted effect of over 55% in size
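Enzyme (20 nM final) and test compound sit together 15 min at room temperature before substrate addition. Substrate is a single-forked duplex oligonucleotide (100 nM) labelled with fluorophore and quencher, with 2 mM ATP; helicase unwinding raises red fluorescence, read kinetically.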
POLI inh: qHTS for Inhibitors of Polymerase Iota. Pol iota fluorescent replication assay, 10 min. Potency, µM (series often up to 115 µM), for inactives: at the top dose activity, negative = inhibition, usual class: inhibitors. DNA polymerase iota (Homo sapiens), Q9UNA4. AID 588590, 2011. 390,000 tested, 1% active
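Pol iota at 10 nM preincubated 15 min with compounds at room temperature; reaction started with fluorescent substrate, 50 nM final. Fluorescence read kinetically at 0 and 10 min; buffer-only wells as negative control.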
* hit, by the source's call; ? = inconclusive; nt = no result given; [ ] = dose if it differs, or a comment. Sampled rows, rich in hits. Any-hit rate of the full collection: about 2.5%. Calls follow the shape of the dose curve; as a rule, active = well fitted curve in the direction sought with a large enough effect; inconclusive = small, poorly fitted or top-dose-only effect, or another doubt; inactive = no such curve, though single readings can be large; an effect the other way counts as inactive or inconclusive. Potency is read from the fitted curve at half-maximal effect.

SMILES	Pol kappa inh	L3MBTL1 block	Pol eta inh	POLB inh	WRN inhibitor	POLI inh
COC1(c2cc(-c3ccccc3)nc(N)n2)CCCCC1	-8.1%	-4.8%	-9.8%	3.8%	-2.8%	-14.0%
Cc1cccc(NC(=O)CSc2ccc(-c3ccco3)nn2)c1C	?	-16.7%	5.4%	?	?	12.6µM*
O=C(Nc1ccccc1O)c1ccc2c(c1)C(=O)N(N1C(=O)c3ccccc3C1=O)C2=O	-13.1%	nt	-19.6%	28.2µM*	-35.5%	6.9%
O=C(CSc1nc2sc3c(c2c(=O)n1-c1ccccc1)CCCC3)N/N=C/c1ccc(C(=O)O)cc1	?	nt	?	?	0.8%[11.6 µM]	39.8µM*
CCn1ncc(N2CCOCC2)c(Cl)c1=O	-1.9%	nt	-1.2%	23.9%	4.9%	-13.8%
COc1ccc(CCNC(=O)c2cc(Nc3ccccc3)nc3ccccc23)cc1OC	-15.9%[60.1 µM]	nt	-7.4%	4.0%	nt	79.4µM*
O=c1c2c3c(sc2nc2n1CCCCC2)C(O)CCC3 (stereo not drawn)	1.4%	5.2%	-12.8%	?	2.9%	116.2%
C(=C\n1nnc2ccccc21)/c1ccc[nH]1	25.1µM*	?	50.1µM*	nt	?	?
COc1ccc(-c2nc3ccc(C)cn3c2NCc2ccccc2)cc1SC1CCCCC1	10.5%	-12.5%	44.7µM*	nt	10.9%	22.4µM*
COc1ccc(OCC(=O)Nc2cc(S(=O)(=O)N3CCCCC3)ccc2OC)cc1	-7.9%	-16.0%	-11.5%	nt	-12.5%	-5.9%
Cc1ccc(N=Cc2cccc(O)c2O)c(C)c1	20µM*	31.6µM*	nt	10µM*	nt	3.55µM*
CCCCn1c(SCC(=O)N(C)C)nnc1-c1ccncc1	0.2%	28.6%	-11.3%	8.7%	8.2%	146.8%
Cc1ccc(C(=O)OCC(=O)N(C)C2CCS(=O)(=O)C2)cc1S(=O)(=O)N1CCOCC1 (stereo not drawn)	-12.9%	1.9%	0.6%	nt	11.1%	15.6%
COc1ccc(NC2CCCN(C(=O)CCN3CCOCC3)C2)cc1 (stereo not drawn)	-1.6%	nt	-2.6%	3.7%	4.4%	79.4µM*
Cc1cc(C)c(C#N)c(N2CCN(c3ccccc3F)CC2)n1	-4.8%	20.8%	-13.0%	16.7%	-0.3%	-0.8%
Cc1ccc(C2(SCC(N)C(=O)O)c3ccccc3-c3ccccc32)cc1 (stereo not drawn)	?	nt	22.4µM*	nt	-11.6%	?
CNc1nc(N)c([N+](=O)[O-])c(NC2CCCCC2)n1	-2.2%	nt	-8.8%	20.5%	5.1%	96.5%
Cc1ccc(C)c(OCC(O)CN2CCN(CCN3C(=O)c4cccc5cccc(c45)C3=O)CC2)c1 (stereo not drawn)	-8.8%	-9.2%	-15.7%	-19.4%	14.2%[57.1 µM]	-25.6%
COc1ccc(-n2cccc2/C=C2\C(=N)N3N=C(C(C)C)SC3=NC2=O)cc1	-7.4%	-28.4%	-24.9%	1.1%	-23.7%	40.0%
O=c1[nH]c2ccc(S(=O)(=O)Nc3cc(Cl)ccc3O)cc2o1	?	nt	89.1µM*	?	nt	?
Cc1cc(=O)oc2cc(Oc3ncccc3[N+](=O)[O-])ccc12	-10.0%	nt	-7.6%	?	2.9%	97.3%
O=C(N=Nc1c(O)[nH]c2ccc([N+](=O)[O-])cc12)c1ccccc1[N+](=O)[O-]	-8.9%	-13.0%	-7.3%	-5.4%	-10.9%	17.2%
Cc1cc2c(=Cc3ccc(N(C)C)cc3)c3ccccc3n2[n+]1C	?	nt	?	nt	35.5µM*	79.4µM*
Nn1c(SCC(=O)NC2CCCCC2)nnc1C1CC1	-18.3%	-6.4%[11.4 µM]	1.1%	0.316µM*	-4.8%	0.8%
CCOC(=O)C1CCN(C2=C(NS(=O)(=O)c3ccc(Cl)cc3)C(=O)c3ccccc3C2=O)CC1	-9.4%	?	-8.9%	-5.4%	-13.4%	-3.2%
Cc1cc(NS(=O)(=O)c2ccc(Nc3nc(-c4sc(N)nc4C)cs3)cc2)no1	25.1µM*	?	10µM*	-8.6%	25.1µM*	3.16µM*
